About 8,600 (12%) of roughly 69,000 compounds showed an effect of 50% or more. The sample holds strong results, similar compounds and a random draw of the others, so the mix is not that of the screen.

The subject of the experiment is Plasmodium berghei. The experiment in a line: Screen against P. berghei liver stage (PbLuc), transformed with Luciferase, at 10uM. The settings on record: tested at 10 uM. The experiment is classed as functional, HepG2.
In the case of `CN1CC(C(=O)N2CCC(Oc3ccccc3Cl)CC2)CC1=O` (stereo not given), the INHIBITION is given as 35.5%.
Under `CN(CC1(CO)CCOCC1)[C@@H]1c2ccccc2C2(CCNCC2)[C@H]1O` stands 21.55%.
Under `O=C(Nc1c(N2CCCC2)cccc1N1CCCC1)c1cnsn1` stands 42.4%.
With `CC(=O)N1CCC2(CCN(Cc3ccccn3)C2=O)C1` (stereo not given) the figure was -20.1%; with `O=C(CCN1C(=O)CC2(CCCC2)C1=O)NCCc1nccs1`, 20%.
Take `CC(OCC1CC1)C(=O)N1CCCN(Cc2nccn2C)CC1` (stereo not given): the INHIBITION worked out at 9.32%.
Under `COCCC1(CO)CCCN(C(=O)c2cccnc2OC)C1` (stereo not given) stands 43.4%; under `OC1CCN(c2ccc(CNc3nc4ccccc4s3)cc2F)CC1`, 59.4%; under `O=C(c1cncnc1)N1CCCC(c2nccs2)C1` (stereo not given), 13.54%.
Under `Cc1nc(COC[C@]23COC[C@H]2CN(Cc2ccoc2)C3)cs1` stands -14%.
As to `CC(C)n1[nH]c(=O)c2c1NC(=O)CC2c1cccc(O)c1` (stereo not given), the INHIBITION came out at -47%.
For `Cc1ccccc1CC(C)(C)NC(=O)CCOc1cccc(C(N)=O)c1`, the INHIBITION worked out at 69.7%.
Under `Cc1cccc(CN2CCO[C@H]3[C@@H](OCc4ccncc4)CC[C@@H]32)n1` stands 85.6%; under `CS(=O)(=O)N1C[C@H]2CCCN(Cc3ccsc3)[C@H]2C1`, 21.6%.
Under `Cc1csc(C(=O)N2CC[C@H](Oc3cccnc3C)[C@@H](O)CC2)c1` stands 57.5%.
Under `O=C(CSc1ccncc1)N1CCC2(CC1)c1ccccc1CC2O` (stereo not given) stands -16.8%; under `Cn1nnc2cc(C(=O)NS(=O)(=O)c3ccc(F)cc3)ccc21`, 17.1%; under `COc1ccc(C[C@H]2CN(C(=O)c3ccc(C)nc3)CC[C@@H]2OC)cc1`, -12.2%.
As to `CN(Cc1cccc(F)c1)C(=O)CN1CCCC(Cn2cncn2)C1` (stereo not given), the INHIBITION is 75.2%.
Under `NCC1CCC2(CCN(C(=O)c3ccccn3)CC2)CO1` (stereo not given) stands 38.5%.
Turning to `COc1ccc(-c2cn[nH]c2)cc1CNC1CCCC1`, the INHIBITION is listed as 9.04%.
Under `CCn1nc(C)c(NC(=O)CN2CCC(c3ccccc3Cl)C2)c1C` (stereo not given) stands 48.2%; under `COc1ncnc2c1CCN(Cc1cccs1)CC2`, -0.804%.
Under `COCCNC(=O)C1CN(Cc2cccc(C)n2)Cc2ccnn2C1` (stereo not given) stands 7.77%.
Turning to `O=C(NC1CC1)[C@H]1CN(Cc2ccc3c(c2)OCO3)C[C@H]2OCC[C@@H]12`, the INHIBITION was -23.3%.
Under `Fc1cnc(N2CCc3nnc(COc4ccccn4)n3CC2)nc1` stands -58.7%; under `Cc1ccc(CN2CC[C@H]3C[C@H](C(=O)N(C)C)O[C@H]3C2)cc1`, 25.5%.
As for `O=C(c1cc(C2CC2)[nH]n1)N1CCN(Cc2ccc(Cl)cc2)CC1`, the INHIBITION worked out at 74.7%.
Under `CC(C)N1C(=O)CN(CCOCCO)CC1(C)C` stands 23.1%; under `CCn1cnnc1CNS(=O)(=O)N1CCCC1c1ccc(C)o1` (stereo not given), 2.79%; under `CCCN(CCC)CCNc1c(-c2ccccc2)c(=O)c1=O`, 49.5%.
With `CSCc1noc(CNC2CCCC(C)(C)C2)n1` (stereo not given) the figure was 16.9%; with `CS(=O)(=O)N[C@@H]1CN(C(=O)c2cccnc2)[C@@H]2CCCO[C@@H]21`, 56.7%.
In the case of `c1cnn(CC2CCCN2c2ncnc3sccc23)c1` (stereo not given), the INHIBITION amounted to 79.7%.
With `COc1cccc(CC(=O)NCC(Cc2ccc(F)cc2)C(N)=O)c1` (stereo not given) the figure was 8.99%.
Under `CNS(=O)(=O)c1cccc(C(C)NCc2ccccc2OC)c1` (stereo not given) stands -9.93%.
Under `Cc1cnc(NC2CCc3c(ccc(=O)n3CC3CC3)C2)nc1` (stereo not given) stands 81.5%; under `CN(C)c1cccc(C(=O)N2CCCSCC2CN2CCCC2)c1` (stereo not given), 11%; under `COc1cccc(CN2C[C@@H]3COC[C@]3(CN3CCOCC3)C2)c1`, 29.9%.
Turning to `COC(=O)c1cccc(C(=O)N2CCN(c3ccc(OC)cc3)CC2)n1`, the INHIBITION is recorded as 5.51%.
With `CN(Cc1ccc(Cl)c(F)c1)C(=O)CCc1ccncc1` the figure was 56.5%.
Under `C=c1ncsc1=C1NN=C(C2CCCN2C(=O)Cn2cccn2)O1` (stereo not given) stands 19.24%.
Under `CCN(CC)Cc1cc(C(=O)N2CCCC(CC)(C(=O)O)C2)c(C)o1` (stereo not given) stands 29.9%.
As to `CC(C)c1cc(C(=O)N2C[C@@H]3CC[C@H]2CN(Cc2cccnc2)C3)no1`, the INHIBITION came to 2.02%.
With `CCN1CCCN(S(=O)(=O)c2cc3ccccc3o2)CC1` the figure was 46.6%; with `COc1ccc(C[C@H]2CN(c3nnc(C)s3)CC[C@H]2OC)cc1`, 61.9%.
Under `CN1CCN(C(=O)c2cncc(CC3CCCN(C)C3)c2)CC1` (stereo not given) stands 37%; under `Cc1csc(CN2CCn3c(COc4cccnc4)cnc3C2C)n1` (stereo not given), 31.2%; under `c1cnc(NCc2nnn3c2CN(Cc2ccsc2)CCC3)nc1`, 39.8%.
With `COCC(=O)N1CCC(c2nc3ccc(-c4ccccc4)cn3n2)CC1` the figure was -28.2%; with `C[C@@H]1CN(C(=O)c2cc(Cn3cnc4ccccc43)on2)C[C@H](C)O1`, 30.5%.
`CC(Cn1ccnc1)NC(=O)NCCc1cccs1` (stereo not given): the INHIBITION was -17.08%.
With `O=C(c1ccoc1)N(Cc1ccccn1)C1CC1` the figure was -0.87%; with `Cn1cnc(S(=O)(=O)N2CC3(CCN(c4ccccc4)C3)C2)c1`, 53%.
Under `Cc1ccccc1OCCCC(=O)NCc1ccnc(O)c1` stands 9.6%.
